Assay results from PubChem BioAssay (NCI).
This is part of a sample that, as a whole, favours compounds with a hit. Of some 83,000 tested, about 20% had one in any assay.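 Assay: single dose, 48 h. Readout: percent growth (0 = no net growth; negative = cell death). Active: <10.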 The source made the active and inactive calls.

Legend:
Test in all cases: NCI-60 one-dose screen, 48 h (100 = growth as untreated, 0 = no growth, -100 = all killed)
Conditions in all cases: 10 µM
DU-145 prostate = system: DU-145 prostate
K-562 leukemia = system: K-562 leukemia
MDA-MB-231 breast = system: MDA-MB-231 breast
RXF 393 renal = system: RXF 393 renal
SF-268 CNS = system: SF-268 CNS
SF-295 CNS = system: SF-295 CNS
SF-539 CNS = system: SF-539 CNS
UACC-257 melanoma = system: UACC-257 melanoma
M14 melanoma = system: M14 melanoma
HCT-15 colon = system: HCT-15 colon
HT29 colon = system: HT29 colon
SNB-75 CNS = system: SNB-75 CNS
SNB-19 CNS = system: SNB-19 CNS
SK-MEL-5 melanoma = system: SK-MEL-5 melanoma
UACC-62 melanoma = system: UACC-62 melanoma
LOX IMVI melanoma = system: LOX IMVI melanoma
SK-MEL-28 melanoma = system: SK-MEL-28 melanoma
U251 CNS = system: U251 CNS
PC-3 prostate = system: PC-3 prostate

Measured: growth

N#Cc1cnn(C(=O)c2nn(-c3ccc(Cl)cc3)cc2O)c1N
inactive: DU-145 prostate 34.9% | MDA-MB-231 breast 38.5% | RXF 393 renal 39.3% | SF-268 CNS 29.5% | SF-539 CNS 12.8% | UACC-257 melanoma 19% | M14 melanoma 24.3% | HCT-15 colon 18.1% | HT29 colon 29.1% | SNB-75 CNS 32.4% | SNB-19 CNS 32.5% | SK-MEL-5 melanoma 14.8% | SK-MEL-28 melanoma 56.1%
active: K-562 leukemia -17.5% | SF-295 CNS -25.6% | UACC-62 melanoma 5.76% | LOX IMVI melanoma 8.92%

Cc1ccc(C2NC(=S)N3C(c4ccc(C)cc4)NC(=S)N23)cc1 (centres undefined)
active: K-562 leukemia 5.27% | SF-295 CNS 6.72% | UACC-257 melanoma -22.5% | M14 melanoma -26.5%
inactive: DU-145 prostate 18.7% | MDA-MB-231 breast 59.4% | SF-268 CNS 37.6% | SF-539 CNS 13.9% | HCT-15 colon 29.5% | HT29 colon 17.8% | SNB-75 CNS 127% | SNB-19 CNS 44.5% | U251 CNS 28.3% | PC-3 prostate 34.4% | SK-MEL-5 melanoma 17.1% | UACC-62 melanoma 34.6% | LOX IMVI melanoma 51.4% | SK-MEL-28 melanoma 58.7%

CCN(CC)CCCC(C)Nc1c2ccc(Cl)cc2nc2ccc(OC)cc12 (centres undefined)
inactive: DU-145 prostate 16.1% | MDA-MB-231 breast 19.8% | SF-268 CNS 30.4% | SF-295 CNS 26.8% | HCT-15 colon 14.2% | SNB-75 CNS 16.3% | SNB-19 CNS 35.4% | U251 CNS 11.4% | PC-3 prostate 35%
active: K-562 leukemia 0.665% | RXF 393 renal -16.1% | UACC-257 melanoma -89.3% | M14 melanoma -73.1% | HT29 colon -30.3% | SK-MEL-5 melanoma -87.5% | LOX IMVI melanoma -48.1% | SK-MEL-28 melanoma -57.6%

COc1ccc(N(C)c2ncnc3occ(C)c23)cc1
inactive: RXF 393 renal 14.4% | SF-268 CNS 18% | UACC-257 melanoma 66.8% | HCT-15 colon 11.1% | SNB-75 CNS 44.8% | SNB-19 CNS 27.2% | U251 CNS 13.9% | UACC-62 melanoma 22.9% | LOX IMVI melanoma 17.7% | SK-MEL-28 melanoma 134%
active: DU-145 prostate -40.2% | K-562 leukemia 1.42% | MDA-MB-231 breast -3.09% | SF-295 CNS -8.16% | SF-539 CNS -20.4% | HT29 colon 7.69% | SK-MEL-5 melanoma -44.5%

OC(CCN1CCCC1)(c1ccccc1)C1CCCCC1 (centres undefined)
inactive: DU-145 prostate 108% | K-562 leukemia 117% | MDA-MB-231 breast 104% | RXF 393 renal 103% | SF-268 CNS 95.9% | SF-295 CNS 100% | UACC-257 melanoma 109% | M14 melanoma 99.6% | HCT-15 colon 92.4% | HT29 colon 101% | SNB-75 CNS 84% | SNB-19 CNS 107% | U251 CNS 105% | PC-3 prostate 98.6% | SK-MEL-5 melanoma 89.8% | LOX IMVI melanoma 99.9% | SK-MEL-28 melanoma 105%

Cc1cc(NC(=O)c2ccc(C)c(Nc3nccc(-c4cccnc4)n3)c2)cc(-n2cnc(C)c2)c1
inactive: DU-145 prostate 32.3% | MDA-MB-231 breast 18.5% | SF-268 CNS 73.3% | SF-539 CNS 21.1% | UACC-257 melanoma 87% | M14 melanoma 30.9% | HCT-15 colon 58.6% | SNB-19 CNS 66.6% | PC-3 prostate 61.4% | SK-MEL-5 melanoma 65.7% | UACC-62 melanoma 44.6% | SK-MEL-28 melanoma 41.5%
active: K-562 leukemia -36.2% | RXF 393 renal -3.26% | SF-295 CNS -13.4% | HT29 colon -18.6% | SNB-75 CNS -14% | LOX IMVI melanoma 2.11%

COc1cc(-c2ccc[nH]2)[nH]c1/C=C1\N=C(C)C(C(=O)NC(C)C)=C1C
inactive: DU-145 prostate 21.2% | RXF 393 renal 47.6% | SF-268 CNS 44.4% | SF-295 CNS 40.2% | SF-539 CNS 18.9% | UACC-257 melanoma 23.3% | SNB-19 CNS 74.5% | U251 CNS 31.4% | SK-MEL-28 melanoma 44%
active: K-562 leukemia 1.73% | MDA-MB-231 breast -9.67% | M14 melanoma -1.65% | HCT-15 colon 8.9% | SNB-75 CNS -13.7% | SK-MEL-5 melanoma -88.4% | UACC-62 melanoma -33.5% | LOX IMVI melanoma -62.6%

O=C1NC(=O)c2c(CCCSc3nc4ccccc4c(=O)n3CCc3ccccc3)cccc21
inactive: DU-145 prostate 111% | K-562 leukemia 89.7% | MDA-MB-231 breast 65.8% | RXF 393 renal 92.8% | SF-268 CNS 91.2% | SF-295 CNS 44.9% | SF-539 CNS 65.7% | UACC-257 melanoma 105% | M14 melanoma 98.1% | HCT-15 colon 96% | HT29 colon 90.3% | SNB-75 CNS 82.8% | SNB-19 CNS 94.8% | PC-3 prostate 88.9% | SK-MEL-5 melanoma 95.8% | UACC-62 melanoma 90% | LOX IMVI melanoma 81.8% | SK-MEL-28 melanoma 105%

COc1ccccc1N1CCCSC1=Nc1ccccc1
inactive: DU-145 prostate 99.7% | K-562 leukemia 78.4% | MDA-MB-231 breast 101% | SF-268 CNS 99% | SF-295 CNS 80.2% | SF-539 CNS 98.9% | UACC-257 melanoma 43.7% | M14 melanoma 63.3% | HCT-15 colon 115% | HT29 colon 150% | SNB-75 CNS 232% | SNB-19 CNS 92.9% | U251 CNS 105% | PC-3 prostate 92.9% | SK-MEL-5 melanoma 96.6% | UACC-62 melanoma 99.9% | LOX IMVI melanoma 92.5% | SK-MEL-28 melanoma 95.9%

O[C@@H]1CO[C@H]2[C@@H]1OC[C@@H]2O
inactive: DU-145 prostate 108% | K-562 leukemia 124% | MDA-MB-231 breast 92.5% | RXF 393 renal 125% | SF-268 CNS 108% | SF-539 CNS 106% | UACC-257 melanoma 103% | M14 melanoma 103% | HCT-15 colon 102% | HT29 colon 103% | SNB-75 CNS 91.1% | SNB-19 CNS 99.5% | U251 CNS 108% | PC-3 prostate 90% | SK-MEL-5 melanoma 116% | UACC-62 melanoma 103% | LOX IMVI melanoma 97% | SK-MEL-28 melanoma 113%

CC1OC2CC(=O)OC2C2=C1C(=O)c1c(O)c3c(c(O)c1C2=O)C1CC(O)C3(O)C(C)O1 (centres undefined)
active: DU-145 prostate -94.9% | K-562 leukemia 6.27% | MDA-MB-231 breast -16.3% | RXF 393 renal -91.1% | SF-268 CNS 1.92% | SF-295 CNS 3.26% | SF-539 CNS -84.2% | UACC-257 melanoma -58.4% | HCT-15 colon -15.8% | SNB-75 CNS -28.9% | U251 CNS -23.4% | PC-3 prostate 7.91% | SK-MEL-5 melanoma -96.1% | UACC-62 melanoma -76.5% | LOX IMVI melanoma -65.9% | SK-MEL-28 melanoma -51.5%

O=c1c(Br)ccc(Br)cc1Br
active: DU-145 prostate -72.3% | K-562 leukemia -11.6% | MDA-MB-231 breast -3.63% | RXF 393 renal -89.5% | M14 melanoma -70.2% | HCT-15 colon -32.8% | HT29 colon -41.6% | PC-3 prostate -24.7% | UACC-62 melanoma -5.1% | LOX IMVI melanoma -76.9% | SK-MEL-28 melanoma -53.4%
inactive: SF-268 CNS 14.3% | SF-295 CNS 46.7% | SF-539 CNS 15% | SNB-19 CNS 86.6% | SK-MEL-5 melanoma 32.4%

CC(=O)Nc1ccc(S(=O)(=O)N/N=C(\C)c2ccc(C)cc2C)cc1
inactive: DU-145 prostate 112% | K-562 leukemia 94.9% | MDA-MB-231 breast 113% | RXF 393 renal 129% | SF-268 CNS 104% | SF-539 CNS 98.3% | UACC-257 melanoma 95.1% | M14 melanoma 106% | HCT-15 colon 100% | HT29 colon 105% | SNB-75 CNS 77.4% | SNB-19 CNS 101% | PC-3 prostate 99.9% | SK-MEL-5 melanoma 113% | UACC-62 melanoma 107% | LOX IMVI melanoma 106% | SK-MEL-28 melanoma 108%

Cc1ccc(C(C)C)c(O)c1NC(=O)OC(C)C
inactive: DU-145 prostate 107% | K-562 leukemia 114% | MDA-MB-231 breast 106% | RXF 393 renal 108% | SF-268 CNS 93.8% | SF-295 CNS 101% | UACC-257 melanoma 91.7% | M14 melanoma 96.6% | HCT-15 colon 92.2% | SNB-75 CNS 77.5% | SNB-19 CNS 99.4% | U251 CNS 105% | PC-3 prostate 85.5% | SK-MEL-5 melanoma 97.6% | UACC-62 melanoma 92% | LOX IMVI melanoma 99.4% | SK-MEL-28 melanoma 101%

COc1cc2c(cc1OC)C(C(CCCCCC(CCC(C)C)C1NCCc3cc(OC)c(OC)cc31)CCC(C)C)NCC2 (centres undefined)
active: DU-145 prostate -100% | MDA-MB-231 breast -81.9% | SF-268 CNS -95.7% | SF-295 CNS -77.5% | SF-539 CNS -97.4% | UACC-257 melanoma -92.5% | M14 melanoma -93.6% | HCT-15 colon -100% | HT29 colon -95.3% | SNB-75 CNS -99.5% | U251 CNS -99% | PC-3 prostate -92.3% | SK-MEL-5 melanoma -96.4% | UACC-62 melanoma -91.5% | LOX IMVI melanoma -100%
inactive: K-562 leukemia 13.6%

CC[N+](CC)=c1ccc2nc3c(cc(NCc4ccccc4)c4ccccc43)oc-2c1
active: DU-145 prostate -95.8% | K-562 leukemia -26.1% | MDA-MB-231 breast -69.6% | RXF 393 renal -91.4% | SF-268 CNS -15.9% | SF-295 CNS -98.9% | SF-539 CNS -87% | UACC-257 melanoma -98.4% | M14 melanoma -74.4% | HCT-15 colon -45.8% | HT29 colon -62.9% | SNB-19 CNS -79.7% | U251 CNS -95% | PC-3 prostate -19% | SK-MEL-5 melanoma -97.4% | UACC-62 melanoma -73% | LOX IMVI melanoma -64.2%

COc1ccc(-c2nc(-c3nc4ccc(C)cc4[nH]3)cc3c2[nH]c2ccccc23)cc1
inactive: DU-145 prostate 41.4% | K-562 leukemia 17% | MDA-MB-231 breast 15.8% | RXF 393 renal 27.9% | SF-268 CNS 50.3% | SF-295 CNS 25.5% | SF-539 CNS 50.2% | UACC-257 melanoma 69.6% | M14 melanoma 31.5% | HCT-15 colon 29.7% | HT29 colon 30% | SNB-19 CNS 84.1% | U251 CNS 34.8% | PC-3 prostate 43.8% | SK-MEL-5 melanoma 35.6% | UACC-62 melanoma 21% | LOX IMVI melanoma 25.8% | SK-MEL-28 melanoma 71.7%

Clc1ccc(Cc2ccncc2)cc1
inactive: DU-145 prostate 114% | K-562 leukemia 111% | MDA-MB-231 breast 99.5% | RXF 393 renal 110% | SF-268 CNS 96.2% | SF-295 CNS 112% | UACC-257 melanoma 104% | M14 melanoma 109% | HCT-15 colon 104% | SNB-75 CNS 89.8% | SNB-19 CNS 98.9% | U251 CNS 113% | PC-3 prostate 103% | SK-MEL-5 melanoma 104% | UACC-62 melanoma 95.3% | LOX IMVI melanoma 97.9% | SK-MEL-28 melanoma 112%
